The results in this text go back to PubChem BioAssay (NCI).

SMILES strings stand for the structures. Compounds without any hit were thinned out: in the full panel of roughly 83,000, 20% have a hit.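 Note: values are percent growth. 100 is the growth of untreated cells, values between 100 and 0 indicate rising inhibition; between -100 and 0 indicates cell death.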 A number with no mark means an inactive call. The source made the active and inactive calls. How the source made its calls: active means growth percent below 10; inactive means the rest.

Some test systems named below: NCI-H23 lung; NCI-H226 lung; NCI-H322M lung; NCI-H460 lung; HOP-92 NSCLC; NCI-H522 lung; A549/ATCC NSCLC; 786-0 renal; COLO 205 colon; DU-145 prostate; K-562 leukemia; MALME-3M melanoma; MDA-MB-231 breast; SF-268 CNS; SF-295 CNS; SF-539 CNS; UACC-257 melanoma; RXF 393 renal; M14 melanoma.
Holding throughout (test): NCI-60 one-dose screen, 48 h (100 = growth as untreated, 0 = no growth, -100 = all killed)
Conditions in all cases: 10 µM

In the case of `CC(=O)NS(=O)(=O)c1ccc(NC(=O)CSC2=NC(c3ccccc3)C(C(C)=O)=C(C)N2)cc1` (stereo unspecified), the growth in the test on NCI-H23 lung was 97.5%; in the test on NCI-H226 lung, 109%; with NCI-H322M lung, 105%; with NCI-H460 lung, 121%; in the test on HOP-92 NSCLC, 134%; in the test on NCI-H522 lung, 98.4%. Also, the growth was 98.1% in the test with A549/ATCC NSCLC; 103% in the test with 786-0 renal; 126% with COLO 205 colon; 120% with DU-145 prostate; 104% in the test with K-562 leukemia; 103% in the test with MALME-3M melanoma. Moreover, the growth in the test with MDA-MB-231 breast is 110%; in the test with SF-268 CNS, 107%; with SF-295 CNS, 101%; in the test on SF-539 CNS it was 107%; in the test on UACC-257 melanoma, 106%.

For `O=C(c1ccc(Cl)cc1)C1[C@H](c2ccccc2Br)[C@@H](c2ccccc2)NC12C(=O)Nc1ccc(Br)cc12` (stereo partly specified), the growth in the test with NCI-H23 lung was 3.35% (active); with NCI-H226 lung, 12.5%; in the test on NCI-H322M lung it was 41.6%; with NCI-H460 lung, 2.66% (active); in the test with HOP-92 NSCLC, 4.57% (active); with A549/ATCC NSCLC, 0.826% (active). Further, the growth is -2.24% (active) in the test with 786-0 renal; -49.6% (active) in the test on COLO 205 colon; 29.7% in the test on DU-145 prostate; 6.68% (active) with K-562 leukemia; 50.1% in the test on MALME-3M melanoma; 2.81% (active) in the test with MDA-MB-231 breast. Moreover, the growth in the test with RXF 393 renal was -26.1% (active); in the test on SF-268 CNS, 32.7%; in the test with SF-295 CNS, 14.9%; in the test with SF-539 CNS, 30.2%; in the test with UACC-257 melanoma, 10.3%.

As for `CCCn1c(=O)c2[nH]c(-c3ccc(OCc4nc5ccc(C(F)(F)F)cc5[nH]4)cc3)nc2n(CCC)c1=O`, the growth was 11.1% with NCI-H23 lung; 37.8% with NCI-H226 lung; 69.2% with NCI-H322M lung; 41.4% in the test with NCI-H460 lung; 67.7% with HOP-92 NSCLC; 23.6% in the test on NCI-H522 lung. Further, the growth in the test with A549/ATCC NSCLC is 46.7%; in the test on 786-0 renal, 42.8%; in the test with COLO 205 colon, 59.3%; in the test with DU-145 prostate, 58.3%; with K-562 leukemia it was 34.9%; with MALME-3M melanoma it was 14.2%. The growth in the test on MDA-MB-231 breast was 11.1%; with SF-268 CNS, 57.2%; in the test on SF-295 CNS, 38.8%; in the test on SF-539 CNS, 1.94% (active); with UACC-257 melanoma, 65.5%; in the test with M14 melanoma it was 59.5%.

As to `CC(=C(c1ccc(OCCN2CCCCCC2)cc1)c1ccc(OCCN2CCCCCC2)cc1)c1ccc(Cl)cc1`, the growth is -96% (active) in the test on NCI-H23 lung; -89.8% (active) in the test on NCI-H226 lung; -100% (active) in the test on NCI-H322M lung; -54.1% (active) with NCI-H460 lung; -74.3% (active) in the test on HOP-92 NSCLC; -92.7% (active) in the test on NCI-H522 lung. For the same compound, the growth with A549/ATCC NSCLC is -98.4% (active); in the test on 786-0 renal, -75.7% (active); in the test on COLO 205 colon, -93% (active); in the test with DU-145 prostate, -96.1% (active); in the test with MALME-3M melanoma, -98.9% (active); in the test with MDA-MB-231 breast, -98.8% (active). In addition, the growth in the test on RXF 393 renal was -99.4% (active); in the test on SF-268 CNS it was -84.9% (active); with SF-295 CNS it was -80.6% (active); in the test on SF-539 CNS, -100% (active); in the test with UACC-257 melanoma it was -96.3% (active); in the test on M14 melanoma, -57.9% (active).

`O=C(CSc1nnc(-c2ccc3nc(-c4ccccc4)[nH]c3c2)o1)Nc1ccc(Cl)cc1`: the growth was 21.4% in the test on NCI-H23 lung; 31.4% with NCI-H226 lung; 63.9% in the test on NCI-H322M lung; 48.8% in the test with NCI-H460 lung; 79.1% in the test on HOP-92 NSCLC; 28.7% with NCI-H522 lung. Also, the growth with A549/ATCC NSCLC was 57.1%; in the test with 786-0 renal it was 16.9%; in the test on DU-145 prostate, 73.6%; in the test on K-562 leukemia it was 16.7%; with MALME-3M melanoma, 44%; in the test on MDA-MB-231 breast, 27.4%. Further, the growth in the test on SF-268 CNS was 59.6%; with SF-295 CNS, -14.9% (active); with SF-539 CNS it was 23.4%; with UACC-257 melanoma, 75.3%; with M14 melanoma, 39.7%.

Regarding `C=CCn1c(SCC(=O)Nc2ccc(C(=O)/C=C/c3ccccc3)cc2)nnc1-c1c[nH]c2ccccc12`, the growth is 68.3% in the test on NCI-H23 lung; 35.4% in the test on NCI-H226 lung; 79.5% in the test with NCI-H322M lung; 78.6% in the test on NCI-H460 lung; 70.4% with HOP-92 NSCLC; 60.6% in the test on NCI-H522 lung. In addition, the growth was 63.5% with A549/ATCC NSCLC; 79.1% with 786-0 renal; 59.7% in the test with COLO 205 colon; 65.8% in the test on DU-145 prostate; 14.6% in the test on K-562 leukemia; 92.4% in the test with MALME-3M melanoma. For the same compound, the growth with MDA-MB-231 breast is 69.3%; in the test on SF-268 CNS, 53.3%; with SF-295 CNS, 35%; in the test with SF-539 CNS, -7.36% (active); in the test with UACC-257 melanoma, 80.3%; in the test with M14 melanoma, 35.3%.

With `CC(=O)Nc1nc(-c2ccc(N3CCN(C)CC3)c(NS(=O)(=O)c3ccc(C(F)(F)F)cc3)c2)cs1`, the growth in the test with NCI-H23 lung was 55.8%; in the test with NCI-H226 lung, 40.1%; with NCI-H322M lung it was 88.2%; with NCI-H460 lung, 31.3%; in the test on HOP-92 NSCLC, 9.58% (active); in the test with NCI-H522 lung, 11.4%. The growth is 55.5% in the test on A549/ATCC NSCLC; -62.5% (active) in the test on 786-0 renal; 36% with COLO 205 colon; 23.3% with DU-145 prostate; 38.1% in the test on MALME-3M melanoma; 24.2% with MDA-MB-231 breast. Moreover, the growth in the test with RXF 393 renal was -47% (active); in the test on SF-268 CNS, 41.1%; in the test with SF-295 CNS it was 46%; with SF-539 CNS, -86.4% (active); with UACC-257 melanoma, 49.5%; in the test with M14 melanoma, -3.51% (active).

`CCCCCCCCCCCCCCCCCCCC(=O)NCCc1c[nH]c2ccc(O)cc12`: the growth is 103% with NCI-H23 lung; 87.6% with NCI-H226 lung; 114% with NCI-H322M lung; 101% in the test on NCI-H460 lung; 148% with HOP-92 NSCLC; 90.8% with A549/ATCC NSCLC. Besides, the growth was 100% in the test with 786-0 renal; 147% in the test on COLO 205 colon; 105% in the test on DU-145 prostate; 74.5% in the test on K-562 leukemia; 120% in the test on MALME-3M melanoma; 78% with MDA-MB-231 breast. Besides, the growth in the test on RXF 393 renal was 115%; in the test on SF-268 CNS, 91.6%; in the test on SF-295 CNS, 96.3%; in the test on SF-539 CNS, 60.8%; with UACC-257 melanoma, 107%; in the test with M14 melanoma, 101%.
